# Measured values reported in PubChem BioAssay AID651635 (National Center for Advancing Translational Sciences (NCATS), 2012).
# In all, about 400,000 compounds went through this assay and about 1,900 (0.47%) were called active. Roughly 14% stayed inconclusive and do not appear here. This is one part of a sample in which actives are shown more often than they occur. The call rests on the fitted dose curve; in most records, active means well fitted cell-killing curve with a large enough effect; inconclusive means small, poorly fitted or top-dose-only effect, or effect the other way; inactive means no such curve, though single readings can be large or run the other way.
# Assay: Viability Counterscreen for Primary qHTS for Inhibitors of ATXN expression; further: nearly all actives have a fitted effect of over 40% in size
# Conditions: S2 cells (HEK-293 line with an ATXN2-luciferase reporter) viability, CellTiter-Fluor protease fluorescence, 24 h; series mostly up to 56.7 µM; activity change, negative = cytotoxicity: at the top concentration
# Potency means the concentration at half of the fitted maximal effect.
SMILES,"activity change, negative = cytotoxicity",Potency
COC(=O)[C@@H]1C[C@H](NC(=O)c2ccccc2C(F)(F)F)CN1Cc1cccc(O)c1,-18.1% (inactive),–
CCc1ccccc1N1CC(c2nc3ccccc3n2CCCCOc2ccccc2)CC1=O (configuration not stated),-17.9% (inactive),–
COC(=O)c1cc(OC)ccc1-c1ccc(OC)cc1,7.37% (inactive),–
COc1cc(=O)n2c(c1C(=O)NCc1ccco1)CCN(Cc1ccccc1)CC2,-5.97% (inactive),–
O=C(CSc1ncn[nH]1)NCc1ccc2c(c1)OCO2,-17% (inactive),–
Cc1oc(-c2cccc(NC(=O)c3ccccc3)c2)nc1CNC(=O)c1cnc2ccccn2c1=O,-18.1% (inactive),–
O=C(NC1=CC(=O)c2ccccc2C1=O)c1ccccc1,–,7.08 µM (active)
COC(=O)CCCCCN1C(=O)NC(c2ccc(-c3ccccc3)cc2)C(C(=O)OCc2ccccc2)=C1C (configuration not stated),-5.84% (inactive),–
C=C1C(=CC=C2CCC[C@]3(C)[C@@H]([C@H](C)C=C[C@H](C)C(C)C)CC[C@@H]23)C[C@@H](O)C[C@@H]1O,13.1% (inactive),–
O=S(O)CNc1ccc(S(=O)(=O)c2ccc(NCS(=O)O)cc2)cc1,-5.35% (inactive),–
CC(C)(C)c1ccc(S(=O)(=O)Nc2ccc(O)c(Sc3nc4ccccc4s3)c2)cc1,-34.1% (inactive),–
COc1cccc(CSc2nc3nc(C)cc(C)n3n2)c1,2.32% (inactive),–
CCOC(=O)c1ccn(S(=O)(=O)c2ccc(C)cc2)c1-c1ccccc1,-16% (inactive),–
CS(=O)(=O)NC(=O)CCC/C=C\C[C@H]1C(=O)C[C@@H](O)[C@@H]1/C=C/[C@H](O)COc1ccccc1,-8.77% (inactive),–
COc1ccc(NC(=O)C2Cc3c(-c4ccc(Cl)cc4)ccnc3O2)cc1 (configuration not stated),-34.9% (inactive),–
C=CCC[C@H](CCCCC)OC(=O)/C=C/[C@H](O)[C@@H](O)C[C@@H](O)CC=C,-36.7% (inactive),–
O=C1/C(=C\c2ccc([N+](=O)[O-])cc2)CS(=O)(=O)C/C1=C/c1ccc([N+](=O)[O-])cc1,–,2.67 µM (active)
CC(C)(c1ccccc1)c1ccc(OCCN2CCCC2)cc1,1.01% (inactive),–
COc1cccc(CN2CCC3(CC2)c2ccccc2[C@@H](NC(=O)c2ccccc2OC)[C@@H]3O)c1,-15.1% (inactive),–
CCOc1ccccc1C(=O)Nc1ccc(S(=O)(=O)N2CCCCC2c2cccnc2)cc1 (configuration not stated),-18% (inactive),–
CCCCOCCOC(=O)c1cccnc1,-20% (inactive),–
CCOc1ccc(N2CC(c3nc4ccccc4n3CCOc3ccc(OC)cc3)CC2=O)cc1 (configuration not stated),-34.3% (inactive),–
CSc1nnc(NC(=O)c2nc(S(=O)(=O)Cc3ccc(C)cc3)ncc2Cl)s1,–,12.6 µM (active)
CCCCNC(=O)C(C)N(CCN(C)C)C(=O)CCCCCN1C(=O)NC(c2ccc(Cl)cc2)C(C(=O)OCc2ccccc2)=C1C (configuration not stated),–,22.4 µM (active)
COc1cc(NC(=O)c2[nH]cnc2C(N)=O)cc(C(=O)Nc2cccc(C(F)(F)F)c2)c1,–,10 µM (active)

SMILES,"activity change, negative = cytotoxicity",Potency
Cc1cccc(C)c1NC(=O)c1ccc(N)cc1,0.704% (inactive),–
CC(C)c1ccc(S(=O)(=O)Nc2ccc(O)c(Sc3nc4ccccc4s3)c2)cc1,-34% (inactive),–
COc1ccc(COC[C@H](CC(C)C)N2CCN(C(=O)c3cccc(C(F)(F)F)c3)CCC2=O)cc1,-37% (inactive),–
CC(C)(C)C1CCc2c(sc(NC(=O)c3ccccc3F)c2C(=O)N2CCCCC2)C1 (configuration not stated),-15.6% (inactive),–
COc1cc(/C=C/C(N)=O)cc(OC)c1OC,-12.2% (inactive),–
O=C(OCc1cn([C@@H]2C[C@H](c3ccc(Cl)cc3)N(Cc3cccs3)C[C@H]2O)nn1)c1ccccc1,-17.8% (inactive),–
COc1cncc(-c2cnc3sc(NCCc4ccccn4)nn23)c1,2.53% (inactive),–
Cn1c(=O)c2c(ncn2CCc2ccccc2)n(C)c1=O,-14.3% (inactive),–
Cc1cc(NS(=O)(=O)c2ccc(NC(=O)c3cccnc3)cc2)nc(C)n1,-27.6% (inactive),–
Cc1ccc(-c2csc(NC3OC(=O)c4ccccc43)n2)cc1 (configuration not stated),–,25.1 µM (active)
O=C(Nc1ccc(Cl)cc1)C1Cc2c(-c3ccc4c(c3)OCO4)ccnc2O1 (configuration not stated),-25.3% (inactive),–
COc1ccc(C)cc1N1C(=O)[C@@H]2C[C@H]1CN2Cc1cccc(OC)c1O,-13.5% (inactive),–
Cc1nc2cc(NC(=O)[C@@H]3C[C@@H](Sc4ccccn4)CN3Cc3ccccc3C)ccc2s1,-14.5% (inactive),–
Cc1cc(C(=O)NCC2Cc3cccc(-c4cncnc4)c3O2)c(C)o1 (configuration not stated),-10.9% (inactive),–
Cc1ccc(-c2csc(-c3c[nH]c4ccccc34)n2)cc1,-12.2% (inactive),–
CC1(Cc2cccc(C#N)c2)C(=O)Nc2ccc(-c3cccc(C(F)(F)F)c3)cc21 (configuration not stated),–,25.1 µM (active)
CCOc1ccc(C(=O)Nc2ccc3nc4c(c(Nc5ccccc5OC)c3c2)CCCC4)cc1,–,14.1 µM (active)
CC(=O)Nc1cc(C(=O)N2CCc3c(Cl)cccc3C2)cc2ncn(CCc3ccccn3)c12,-11.4% (inactive),–
Oc1ccc2ccccc2c1N=Nc1nccs1,–,15.8 µM (active)
COc1ccc2c(c1)CCc1cnc(-n3ncc(C(=O)NCCN4CCOCC4)c3C)nc1-2,-7.73% (inactive),–
COc1ccccc1OCCNCC(O)COc1cccc2[nH]c3ccccc3c12 (configuration not stated),–,28.2 µM (active)
O=C(CSc1ncn[nH]1)Nc1ccc(Br)cc1Br,-18.1% (inactive),–
Cc1ncc2c(c1CNS(=O)(=O)N(C)C)CCN(C(=O)c1ccccc1F)C2,-9.75% (inactive),–
O=C(NCC(c1ccc2c(c1)OCO2)N1CCN(c2ccccc2)CC1)C(=O)Nc1ccccc1F (configuration not stated),1.03% (inactive),–
Oc1ccc(Br)cc1/C=N/Nc1ccccn1,–,0.251 µM (active)

SMILES,"activity change, negative = cytotoxicity",Potency
CN1CCCCCC1C(=O)NCCN1Cc2ccccc2OC(c2ccsc2)C1 (configuration not stated),-11.5% (inactive),–
CCc1ccccc1NC(=O)[C@@H]1CCC(=O)N1C1OC(=O)c2c1ccc(OC)c2OC (some centres not stated),-5.58% (inactive),–
C=CCC[C@H](Cc1ccc(F)cc1)C(=O)OC[C@@H](NC(=O)[C@@H](CC=C)CC(=O)N[C@H](CO)Cc1ccccc1)C(C)(C)C,–,31.6 µM (active)
COCC1CCCN(Cc2ccc3c(c2)CN(C(=O)c2ccnn2C)CCO3)C1 (configuration not stated),2.16% (inactive),–
N#Cc1ccc(-c2nc3c(Cl)cc(C(F)(F)F)cn3c2Cc2ccccc2C(F)(F)F)cc1,-15.8% (inactive),–
CCOC(=O)N1CCN(S(=O)(=O)c2ccc(OC)cc2)CC1,-16.8% (inactive),–
CC(=O)Nc1ccccc1-c1nc(CNC(=O)c2ccc(Cl)cc2)c(C)o1,-11.2% (inactive),–
CC(=O)N1Cc2cc(C(=O)NCc3cccc(F)c3)nc(-c3cccc(C4=CCCC4)c3)c2[C@H]1CCO,-32.4% (inactive),–
Cc1cccc(C(=O)Nc2ccc(S(=O)(=O)N3CCCCC3c3cccnc3)cc2)c1 (configuration not stated),–,14.1 µM (active)
COc1cccc2[nH]c(C(=O)NCCc3ccccc3)cc12,-21.9% (inactive),–
COc1ccc(NC(=O)C2Cc3c(-c4ccc5c(c4)OCO5)ccnc3O2)cn1 (configuration not stated),-16.8% (inactive),–
O=C(NN=Cc1ccc([N+](=O)[O-])cc1)C1CC1,-5.43% (inactive),–
Cc1cc(NC(=O)C2CCC(CNS(=O)(=O)c3ccc(Br)s3)CC2)ccc1Br (configuration not stated),–,35.5 µM (active)
O=c1cc(COc2cccc(C(F)(F)F)c2)nc2sc3c(n12)CCCC3,-33.8% (inactive),–
CCN(CC)c1ccc(/C=N/NC(=O)c2cnccn2)c(O)c1,–,7.94 µM (active)
COc1cc(=O)n2c(c1C(=O)N(C)Cc1nonc1C)CCN(C(=O)c1ccc(C)cc1C)CC2,-16.8% (inactive),–
COc1ccccc1Cc1c(-c2ccc(Cl)cc2)nc2ccc(Cl)cn12,-9.29% (inactive),–
COc1ccc(-c2csc(Nc3cccc(C)n3)n2)cc1OC,-29.7% (inactive),–
CC(O)CNCCOc1cccc(Oc2ccccc2)c1 (configuration not stated),-31% (inactive),–
Cc1ccc2cccc(NC(=O)c3cccc4ccccc34)c2n1,-34.8% (inactive),–
Cc1c(C(=O)NCC2CCCN(C)C2)cnn1-c1nccc(-c2ccco2)n1 (configuration not stated),-11.9% (inactive),–
COc1ccccc1CCNS(=O)(=O)c1cn(C)nc1C,-9.41% (inactive),–
C/C(CC1CC(C)(C)OC1=O)=N/Nc1nc(-c2ccccc2)cs1 (configuration not stated),-37.1% (inactive),–
COc1cccc(NC(=O)C2CCN(c3cc(C)nc4c(-c5ccc(Cl)cc5)c(C)nn34)CC2)c1,-19.3% (inactive),–
COC(=O)c1cc(Cl)c(NC(C)=O)cc1OC,2.13% (inactive),–

SMILES,"activity change, negative = cytotoxicity",Potency
CC(=O)Nc1ccc(C=Cc2ccc([N+](=O)[O-])cc2)cc1,-4.99% (inactive),–
COc1ccc(-c2cc(C)nc3nc(N)nn23)cc1,0.852% (inactive),–
CCCc1c2oc(C(=O)O)cc(=O)c2cc2c(=O)cc(C(=O)O)n(CC)c12,-0.84% (inactive),–
COc1cnc(-c2ccccn2)nc1Oc1ccc(C(C)(C)C)cc1,–,10 µM (active)
Cc1coc2c(O)cc3c(c12)OC1(N2CCCCC2)C(=O)NCCCC31 (configuration not stated),–,31.6 µM (active)
CCN1C(=O)N[C@@H](c2ccccc2)C(C(=O)OC)=C1C,0.354% (inactive),–
Cc1ccc(NS(=O)(=O)c2cc3c(cc2Br)NC(=O)CO3)cc1C,-26.2% (inactive),–
Cc1ccc(-c2ccnc(-n3ncc(C(=O)N(C)Cc4cccc5ncccc45)c3C3CC3)n2)o1,-9.53% (inactive),–
CC1CCCN(CC(=O)Nc2cc(Cl)ccc2Oc2ccccc2)C1 (configuration not stated),16.2% (inactive),–
C[C@@H]1CN(Cc2ccc3c(c2)CN(Cc2ccc(Oc4ncccn4)cc2)CCO3)C[C@H](C)O1,-1.79% (inactive),–
CCOc1ccc(NC(=O)c2nc(SCC)ncc2Cl)cc1,–,inactive
O=C(CCl)Nc1ccc(Sc2ccc(NC(=O)CCl)cc2)cc1,–,11.2 µM (active)
O=C1CCN(Cc2ccc(-c3ccccc3)cc2)CCN1Cc1ccccn1,-0.49% (inactive),–
CCOC(=O)C1=C(c2ccc(OC)cc2)C(=O)c2ccccc2C1=O,–,6.31 µM (active)
CCCNC(=O)c1cc(C2CCCN(C(=O)c3ccc4c(c3)CCO4)C2)on1 (configuration not stated),-32.5% (inactive),–
O=[N+]([O-])c1c(NCCO)cc(Sc2nc3ccccc3s2)c2nonc12,–,20 µM (active)
CNC[C@H](CC1CCCCC1)NC[C@H](NCCC1CCCC1)[C@H](C)O,–,17.8 µM (active)
O[C@H]1CN(Cc2cccs2)[C@@H](c2ccc(Cl)cc2)C[C@@H]1n1cc(C2CC2)nn1,-13.8% (inactive),–
CCOc1ccc(-c2n[nH]c3c2C(c2ccccc2OC)N(c2ccc(Br)cc2)C3=O)cc1 (configuration not stated),-27.2% (inactive),–
COc1ccc(-n2nc3c(N4CCC(C(=O)NCc5ccccc5)CC4)nnc(C)c3c2C)cc1,-17.5% (inactive),–
Cc1cnc(C(=O)N2CCOc3ccc(CN4CCCC(C(=O)c5cccnc5)C4)cc3C2)[nH]1 (configuration not stated),-20.4% (inactive),–
O=C1CCNCCN1[C@H](CO)Cc1ccccc1,-14.8% (inactive),–
